Shown are actives, neighbours in structure and some others; about 2.8% of the full set was active somewhere.
EBV LMP1 NFkB: Epstein-Barr LMP1 NF-kappaB reporter inhibition; LMP1-induced NF-kappaB luciferase reporter cells, luminescence; inhibition, % at 12.5 µM; 350,000 compounds, 0.69% hits; AID 504558; in the data active = inhibition above about 41%; inconclusive = no clear call, values can overlap the other calls;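 note: 0% = neutral control wells and 100% = reference inhibitor control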
NSD2 inh: inhibitors of human histone methyltransferase NSD2; O96028; NSD2 peptide methylation, AlphaScreen, 120 min; inhibition, % at 12.5 µM; 310,000 compounds, 0.54% hits; in the data active = inhibition above about 50%
Target sequence (O96028 whole entry, looked up): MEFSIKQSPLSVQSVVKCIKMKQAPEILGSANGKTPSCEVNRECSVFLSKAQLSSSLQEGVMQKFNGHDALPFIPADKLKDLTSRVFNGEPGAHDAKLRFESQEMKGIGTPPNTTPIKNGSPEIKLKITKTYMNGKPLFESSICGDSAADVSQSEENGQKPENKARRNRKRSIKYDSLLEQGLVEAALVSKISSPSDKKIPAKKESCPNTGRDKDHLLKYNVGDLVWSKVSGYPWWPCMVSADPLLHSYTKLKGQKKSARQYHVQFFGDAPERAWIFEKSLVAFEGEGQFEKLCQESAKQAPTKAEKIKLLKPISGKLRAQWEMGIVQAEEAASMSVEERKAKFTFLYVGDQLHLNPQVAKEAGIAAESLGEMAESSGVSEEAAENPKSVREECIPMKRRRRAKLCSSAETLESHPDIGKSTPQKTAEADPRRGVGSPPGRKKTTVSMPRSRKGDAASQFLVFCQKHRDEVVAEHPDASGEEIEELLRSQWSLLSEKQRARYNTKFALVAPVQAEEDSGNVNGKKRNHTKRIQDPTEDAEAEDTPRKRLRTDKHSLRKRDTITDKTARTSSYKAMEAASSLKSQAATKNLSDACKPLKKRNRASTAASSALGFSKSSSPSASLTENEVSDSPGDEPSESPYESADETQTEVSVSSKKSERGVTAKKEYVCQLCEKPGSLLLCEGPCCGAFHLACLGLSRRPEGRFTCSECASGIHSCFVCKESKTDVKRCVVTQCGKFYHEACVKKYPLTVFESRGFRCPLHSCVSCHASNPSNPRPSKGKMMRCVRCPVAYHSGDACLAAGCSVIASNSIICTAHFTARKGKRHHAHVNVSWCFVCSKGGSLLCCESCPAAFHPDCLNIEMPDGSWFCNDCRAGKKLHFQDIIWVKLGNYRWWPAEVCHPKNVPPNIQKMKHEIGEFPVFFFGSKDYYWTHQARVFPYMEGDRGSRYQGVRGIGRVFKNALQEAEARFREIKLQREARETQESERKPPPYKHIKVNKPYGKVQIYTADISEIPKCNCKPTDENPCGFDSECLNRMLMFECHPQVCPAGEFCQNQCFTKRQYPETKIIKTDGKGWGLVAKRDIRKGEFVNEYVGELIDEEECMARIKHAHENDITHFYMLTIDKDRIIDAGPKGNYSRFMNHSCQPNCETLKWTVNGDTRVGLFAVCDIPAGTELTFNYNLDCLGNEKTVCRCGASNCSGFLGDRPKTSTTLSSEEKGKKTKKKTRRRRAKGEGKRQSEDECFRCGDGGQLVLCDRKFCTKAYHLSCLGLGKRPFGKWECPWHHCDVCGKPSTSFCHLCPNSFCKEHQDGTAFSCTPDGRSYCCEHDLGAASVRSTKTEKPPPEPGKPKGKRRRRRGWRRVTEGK
PAX8 reporter: lowers PAX8-driven luciferase in RMG-I cells. RMG-I TPO-luciferase reporter, SteadyGlo, 24 h. inhibition, % at 12.6 µM. 360,000 compounds, 1.2% hits. AID 652154;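 active = mean replicate inhibition at least 60% with every replicate also reaching 60%; inconclusive = only one of the two criteria is met; inactive = mean below 60% and not all replicates reaching 60%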;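 note: luciferase light reporting Pax8 driven TPO promoter activity; plate controls were median of neutral control wells for no effect and mitoxantrone controls for full effect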
HIV Env fusion: inhibitors of HIV Env-mediated cell fusion | HeLa-JRFL Env/CEM21 cell fusion, luciferase | inhibition, % at 12.3 µM | 360,000 compounds, 1.1% hits;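 active = mean replicate inhibition score of at least 50 and every replicate individually at or above 50; inconclusive = only one of the two criteria met; inactive = mean below 50 and not all replicates reaching 50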;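 note: 0% = plate neutral controls and 100% = maraviroc near 300 nM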
Shn3 3UTR inh: Schnurri-3 reporter inhibition in Clone20 osteoblasts; AID 588674; Clone20 osteoblast Shn3 3'UTR firefly luciferase, 24 h; 360,000 compounds, 0.52% hits; inhibition, % at 12.5 µM;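 active = mean inhibition of at least 75% with every replicate also reaching 75%; inconclusive = mean inhibition at least 75% but some replicate below; inactive = mean inhibition below 75%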;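 note: 0% = median of neutral control wells and 100% = pilot-screen positive control compound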
N-glyco inh: N-linked glycosylation inhibition; D54 ERlucT glycosylation luciferase reporter, 24 h; percent of 100 nM tunicamycin response; reporter increase, % at 12.5 µM; 360,000 compounds, 0.23% hits; AID 588692;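 active = mean luciferase reporter signal, scaled so untreated is 0 and the glycosylation-blocking control 100, at or above a set limit in every replicate; inconclusive = mean reaches the limit but not every replicate does; inactive = mean below the limit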;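 note: luciferase carries N-glycosylation sites so blocking glycosylation raises the light; 0% = median of neutral control wells and 100% = median of 100 nM tunicamycin wells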
Active calls of the source: *; ? = inconclusive; nt = not tested or not shown; [ ] = remark or other dose.

SMILES	EBV LMP1 NFkB	NSD2 inh	PAX8 reporter	HIV Env fusion	Shn3 3UTR inh	N-glyco inh
N#Cc1c(C#N)c(SSc2c(C#N)c(C#N)c(N)n2-c2ccccc2)n(-c2ccccc2)c1N	-1.1	7.4	-23.7	-11.2	88.6*	7.8
CCN(CC)c1c(-c2ccccc2)c2cc(C)ccc2[nH]c1=O	-21.9	nt	3.7	68.1*	16.5	1.5
O=C(CCN1CCN(Cc2ccccc2)CC1)Nc1ccc(OCc2ccccc2)cc1	-0.1	0.9	nt	58.9*	47.1	-4.5
O=C(Cc1ccccc1)N1C[C@H]2[C@@H](c3ccccc31)[C@@H](CO)N2C(=O)c1ccc(F)cc1	nt	nt	10.8	nt	nt	nt
CC(=O)Nc1ccc2ccccc2c1	-8.8	nt	nt	nt	-26.0	1.6
Cc1noc(C)c1NC(=O)Nc1ccc2c(c1)C(=O)N([C@H](C)CO)C[C@@H](C)[C@H](CN(C)C(=O)Nc1cccc3ccccc13)OCCCC[C@H](C)O2	nt	nt	11.7	nt	nt	nt
CCc1nnc(NC(=O)c2nc(S(=O)(=O)Cc3ccccc3)ncc2Cl)s1	31.0	nt	24.2	32.3	98.3*	2.8
O=C(N/N=C\c1ccc(OC(=O)c2cccs2)cc1)c1ccc(Cl)cc1	-19.9	-2.5	-12.0	10.2	-18.5	2.6
CCOC(=O)N(O)c1ccc(C=Cc2ccccc2)cc1	86.2*	nt	-70.7	-37.9	28.8	-11.6
O=C(/C=C/c1ccc(F)cc1)NC(=S)NNC(=O)c1cnccn1	36.3	8.4	-6.2	16.3	89.3*	-9.3
Cc1nnc(C)c2c(C)n(/N=C/c3cc(Br)ccc3O)c(C)c12	nt	9.0	nt	nt	nt	nt
CCOC(=O)[C@]12CCCC=C1N(Cc1ccccc1)C(=O)[C@H](CC(=O)NCCCOC)C2	nt	nt	-17.6	59.5*	nt	nt
CO[C@@H](CN(C)S(=O)(=O)c1ccc(Cl)cc1)[C@H](C)CN([C@@H](C)CO)S(=O)(=O)c1cccc(Cl)c1	nt	nt	-5.8	74.3*[16.7 µM]	nt	nt
N#CCOC(=O)c1sccc1-n1cccc1	1.6	2.7	nt	nt	9.7	-3.0
OCC1OC(n2cnc3c(SCc4ccccc4)ncnc32)C(O)C1O (stereo not drawn)	1.7	0.1	15.9	-46.6	1.0	113.2*
C[C@@H]1CN([C@@H](C)CO)S(=O)(=O)c2ccc(/C=C/c3ccccc3)cc2O[C@H]1CN(C)C(=O)c1ccccc1	nt	nt	70.9*	-12.8[16.7 µM]	nt	nt
CCCC(=O)N1CC2(CN(C(=O)C3CCC3)C2)c2c(n(C)c3cc(OC)ccc23)[C@@H]1CO	nt	nt	-3.1	nt	nt	nt
CCCCCCC#Cc1ccc2c(c1)COc1c3ccccc3nn1-2	-20.6	nt	-215.9	1.1	89.9*	-4.2
Cc1ccnc(NC(=O)c2cccc(NC(=O)c3ccc(Cl)cc3Cl)c2)c1	nt	3.3	nt	nt	nt	nt
COc1ccccc1-c1ccc([C@@H]2[C@@H](C#N)N(C(=O)c3cccnc3)[C@@H]2CO)cc1	nt	nt	8.8	5.3[16.7 µM]	nt	nt
CC(C)NC(=O)Nc1ccc2c(c1)C(=O)N([C@H](C)CO)C[C@@H](C)[C@H](CN(C)C(=O)Nc1ccc(C(F)(F)F)cc1)OCCCC[C@@H](C)O2	nt	nt	68.1*	-12.0[16.7 µM]	nt	nt
CC1=NOC(=O)/C1=C/c1ccc(-c2ccc(Cl)cc2)o1	-9.4	11.9	nt	nt	?	12.4
CCN1[C@@H]2c3ccc(-c4ccccc4)c(=O)n3C[C@H]1[C@H](CO)[C@H]2C(=O)NCCCN1CCOCC1	nt	nt	nt	-3.4[16.7 µM]	nt	nt
COc1ccc(-c2cnc3c(c2)C(=O)N([C@H](C)CO)C[C@@H](C)[C@@H](CN(C)C(=O)Cc2cccnc2)O3)cc1	nt	nt	-25.6	1.1[16.7 µM]	nt	nt
CCOc1ccc(C(=O)C(CCC(CN(C)C)C(=O)c2ccc(OCC)cc2)CN(C)C)cc1 (stereo not drawn)	66.9*	23.7	112.0*	-114.2	98.2*	-20.7
SMILES	EBV LMP1 NFkB	NSD2 inh	PAX8 reporter	HIV Env fusion	Shn3 3UTR inh	N-glyco inh
Cc1cc(N=Cc2c(O)ccc3cc(Br)ccc23)no1	55.6*	-0.6	-1.2	-2.1	-4.1	2.9
Cc1noc(C)c1NC(=O)N(C)C[C@H]1Oc2ccc(N(C)C)cc2C(=O)N([C@@H](C)CO)C[C@H]1C	nt	nt	-4.8	1.7[16.7 µM]	nt	nt
COc1cc2c(cc1OC)C(c1ccc(-c3ccc(Cl)c(Cl)c3)o1)=NCC2	13.1	3.0	nt	82.8*	67.9	-2.5
N#Cc1ccc(-c2ccc([C@@H]3[C@@H]4CN(S(=O)(=O)c5ccc(-c6ccccc6)cc5)C[C@H]3N4)cc2)cc1	nt	nt	75.4*	nt	nt	nt
O=C(Nc1ccc([N+](=O)[O-])cc1)Nc1ccc(OC(F)F)c(Cl)c1	68.3*	-1.4	83.2*	42.6	87.7*	-19.6
O=C(OCc1ccc(Br)cc1)c1cc([N+](=O)[O-])ccc1N1CCOCC1	15.6	2.2	21.4	-75.2	-30.5	12.3
COc1ccc(NC(=O)N(C)C[C@H]2OCCCC[C@H](C)Oc3ccc(NC(=O)Nc4ccc(C(F)(F)F)cc4)cc3C(=O)N([C@H](C)CO)C[C@@H]2C)cc1	nt	nt	11.1	5.9[16.7 µM]	nt	nt
O=C(c1cccs1)N1C[C@@H](O)[C@H](n2cc(C3CC3)nn2)C[C@@H]1c1ccccc1	-5.1	nt	2.1	11.3	11.3	0.7
COc1ccc(C(=O)NCC(=O)N2CCN(c3ncccn3)CC2)cc1OC	3.2	nt	-10.0	7.4	-6.3	1.0
CCCC#Cc1cnc2c(c1)C(=O)N([C@@H](C)CO)C[C@@H](C)[C@@H](CN(C)C(=O)c1cnccn1)O2	nt	nt	nt	-8.2[16.7 µM]	nt	nt
COc1ccc2cc(CNCCOCCOCCNCc3ccc4cc(OC)ccc4c3)ccc2c1	-53.6	nt	117.2*	3.0	96.2*	-14.8
Cc1noc(C)c1S(=O)(=O)Nc1ccc2c(c1)C(=O)N([C@@H](C)CO)C[C@H](C)[C@@H](CN(C)S(=O)(=O)c1ccccc1)OCCCC[C@@H](C)O2	nt	nt	-11.3	-52.8[16.7 µM]	nt	nt
CO[C@H]1CN(C)C(=O)c2ccc(NC(=O)Nc3cccc(F)c3)cc2OC[C@@H](C)NC[C@@H]1C	nt	nt	-3.6	-3.1[16.7 µM]	nt	nt
CC(C)OCC(O)CN1CCN(CCN2C(=O)c3cccc4cccc(c34)C2=O)CC1 (stereo not drawn)	-10.2	0.4	-12.2	0.8	3.6	33.3*
CC(=O)N(C1CC(C)C(C#N)(C#N)C1(C#N)C#N)N(C)C (stereo not drawn)	1.1	2.1	74.9*	-23.3	93.2*	8.7
CC(C)NC(=O)N(C)C[C@@H]1OCCCC[C@H](C)Oc2ccc(NC(=O)Nc3ccc(C(F)(F)F)cc3)cc2C(=O)N([C@@H](C)CO)C[C@@H]1C	nt	nt	68.7*	-19.1[16.7 µM]	nt	nt
CN1CCN(C(=O)c2ccc3nc(-c4ccc(F)cc4)c(-c4ccc(F)cc4)nc3c2)CC1	nt	4.1	nt	nt	nt	nt
COc1ccccc1S(=O)(=O)N1CC[C@H]2[C@@H](CO)N(C)c3ccc(-c4ccc(C#N)cc4)cc3[C@H]21	nt	nt	106.6*	nt	nt	nt
CCN(c1ccccc1)S(=O)(=O)c1cc(NC(=O)CSc2nccc(=O)[nH]2)ccc1Cl	nt	-1.8	nt	nt	nt	nt

High-throughput results deposited in PubChem BioAssay by Broad Institute.
